aSyn 5UTR act = Activators working through SNCA 5'UTR binding (MLPCN); alpha-synuclein 5'UTR reporter, activators screen; activity score, % (tested at 7.5 µM), hits read low; 300,000 compounds, 7.1% hits; in the data active = activity score below about -60%
Of the large screens only hits and unclear results are named; the others gave an inactive call. Only a sample is shown.

COc1ccc(O)c(/C=C(\C#N)C(=O)Nc2cccnc2)c1	aSyn 5UTR act -80
Cn1c(NC(=O)/C=C/c2c(F)cccc2Cl)cc(=O)n(C)c1=O	aSyn 5UTR act -172.3
O=C(CCCCl)Oc1ccc2cc(-c3ccc4ccccc4n3)c(=O)oc2c1	aSyn 5UTR act -125
c1ccc(Cn2c(Sc3nnnn3-c3ccccc3)nnc2-c2ccccc2)cc1	aSyn 5UTR act -74
O=C(Nc1nnc(S(=O)(=O)N2CCOCC2)s1)c1cccc(F)c1	aSyn 5UTR act -102
COc1cccc(NC(=S)Nc2cc(C(=O)O)ccc2N2CC3CC(C2)c2cccc(=O)n2C3)c1 (stereo unspecified)	aSyn 5UTR act -95
O=C(Nc1ccc2ccccc2c1)c1ccc(NS(=O)(=O)c2ccc(Br)s2)cc1	aSyn 5UTR act -102
COc1ccc(N2C3=[N+](CC2(C)O)c2ccccc2CC3)cc1 (stereo unspecified)	aSyn 5UTR act -110
COCc1c(C(=O)Nc2nc(C)cs2)oc2ccccc12	aSyn 5UTR act -87.5
N/C(=N/OC(=O)c1ccccc1Cl)c1nonc1N	aSyn 5UTR act -84.9
O=C(Nc1ccc([N+](=O)[O-])cc1)c1ccc(Cn2cc([N+](=O)[O-])cn2)cc1	none
COc1ccc(NC(=S)N2CCc3ccccc32)cc1OC	aSyn 5UTR act -83
COc1ccc(/C(C)=N/Nc2ccccc2Cl)c(O)c1	aSyn 5UTR act -102
C/C(=N\NC(=O)CC(C)C)c1ccc(N2CCCCC2)cc1	aSyn 5UTR act -62.0
CCCCC(=O)NC(c1ccc(N(CC)CC)cc1)c1ccc2cccnc2c1O (stereo unspecified)	none
O=C(COc1ccc(F)c(Cl)c1)c1ccc[nH]1	aSyn 5UTR act -70.8
COc1cc(/C=N/NC(=O)c2ccncc2)ccc1OCC(=O)Nc1ccc(C)c(C)c1	aSyn 5UTR act -76
O=C(NCCCN1CCOCC1)c1sc2cc(F)ccc2c1Cl	aSyn 5UTR act -62
C=CCn1cnc2c(NCc3ccccc3)ncnc21	aSyn 5UTR act -76
COc1ccc(N)cc1-n1c(C)ccc1C	aSyn 5UTR act -118
Cc1ccc(-c2nnc(-c3cccnc3)o2)cc1	aSyn 5UTR act -113.1
Cc1nc(Nc2ccccc2)c2oc3ccc(Cl)cc3c2n1	aSyn 5UTR act -93.1
COc1ccnc(CSC(N)=Nc2ccc(F)cc2)c1	aSyn 5UTR act -111
C=CCC(CC(O)COCCC)C(=O)NNC(=S)Nc1ccccc1 (stereo unspecified)	aSyn 5UTR act -113
Cc1cc(N2CCN(C)CC2)nc2ccc(NC(=S)NCc3cccs3)cc12	aSyn 5UTR act -77.9
Cc1ccc(/C=C2\SC(=S)N(CCC(=O)N3CCOCC3)C2=O)cc1	aSyn 5UTR act -64
Cc1ccc(Nc2cc(-n3cccn3)ncn2)c(C)c1	aSyn 5UTR act -170
Cc1ccc(-c2nnc(SCC#CCOC(=O)c3ccco3)o2)cc1	aSyn 5UTR act -66.3
CCCSc1nnc(Nc2ccccc2C)s1	aSyn 5UTR act -95.8
COc1ccccc1-n1cnc2cc(NCc3ccco3)ccc21	none
N/C(=N\OC(=O)c1ccc(F)cc1)c1ccccc1	aSyn 5UTR act -298.3
CC(C)c1ccc(C(=O)NN2C(=O)C3CCCCC3C2=O)cc1 (stereo unspecified)	aSyn 5UTR act -85
Cc1cc(Cl)c2oc(C(=O)N3CCN(c4cccc(C)n4)CC3)c(C)c2c1	aSyn 5UTR act -126.6
COc1ccc(OC)c(NC(=O)c2cc(-c3cc(C)c(C)cc3O)n[nH]2)c1	aSyn 5UTR act -95
Cc1ccc2nc(-c3ccccc3)cn2c1	none
Cc1ccc(NC(=O)N2CCc3ccccc3C2)cc1C	aSyn 5UTR act -152
CCOC(=O)N1CC=C2C(C#N)=C(N)C(C#N)(C#N)[C@H](c3ccccc3OCC)[C@H]2C1	aSyn 5UTR act -90.3
Cc1ccc(/C=N/NC(=O)c2ccco2)cc1	aSyn 5UTR act -94
Cc1c(O)ccc(/C(Cc2ccc3ccccc3n2)=N\O)c1O	aSyn 5UTR act -76
COc1ccc2cc(C3CC(c4cccs4)=NN3S(C)(=O)=O)c(Cl)nc2c1 (stereo unspecified)	aSyn 5UTR act -62
O=C(CCN1CCc2ccccc21)c1ccc2c(c1)OCCO2	aSyn 5UTR act -154.7
COc1cc(/C=N/Nc2nc3ccccc3[nH]2)cc(OC)c1O	aSyn 5UTR act -100
COc1cccc(-c2nnc(SCc3cccnc3)o2)c1	aSyn 5UTR act -164
Fc1ccc(Cn2ccc(-c3cnc(-c4ccccc4)s3)n2)cc1	aSyn 5UTR act -140
Oc1ccc(/C(Cc2ccc3ccccc3n2)=N\Nc2ccccc2)c(O)c1	aSyn 5UTR act -90
O=C(Nc1nc(-c2cc(Cl)sc2Cl)cs1)c1cccs1	aSyn 5UTR act -158
Cc1cc(=O)c2cc3nc(-c4cccnc4)oc3c(Br)c2o1	aSyn 5UTR act -67.4
Cc1ccc(-n2nc3ccc(NC(=O)/C=C/c4ccco4)cc3n2)cc1	aSyn 5UTR act -201.8
C/C(=N\NC(=O)Nc1ccccc1)c1ccccc1	aSyn 5UTR act -80
O=C(Nc1ccc(NC(=O)c2ccccc2Cl)nc1)c1ccco1	aSyn 5UTR act -102
O=[N+]([O-])c1ccc(NCc2ccc(Cl)cc2)nc1	aSyn 5UTR act -105
Cc1cc(C)cc(NS(=O)(=O)c2ccc3c(c2)c(=O)n(C)c(=O)n3C)c1	none
